Nrf2 activator: activates Nrf2 signaling | AID 624171 | Potency, µM (highest dose often 46.1 µM), for inactives: at the top dose activation, most hits filed as activators | 410,000 tested, 0.31% active | AREc32 ARE-luciferase reporter (MCF7-derived line), luminescence, 24 h; note: potency is the fitted concentration of half-maximal effect; % of control where 0% means no effect; nearly all actives have a fitted effect of over 65% in size
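AREc32 cells carrying an ARE-driven firefly luciferase, 1000 cells/well in OPTI-MEM with 5% FBS, dosed after overnight attachment and incubated 24 hr at 37 deg C. Steady-Glo luminescence read after 30 min at RT.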
Nrf2 inh: Nrf2 pathway inhibition. A549 ARE-Fluc reporter, luciferase luminescence, 18-24 h. Potency, µM (series often up to 46 µM), without a hit: at the highest dose activity change, negative = inhibition, most hits filed as inhibitors. 360,000 tested, 2.1% active; note: potency is the fitted concentration of half-maximal effect; % is set by controls: 0 for no effect and ±100 for the full control effect; nearly all actives have a fitted effect of over 60% in size
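Concentration-response testing used A549 ARE_Fluc cells at 5000 cells/well. Following an 18-24 h compound incubation, viability was read by fluorescence (Ex 405/Em 525) and luciferase output by luminescence.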
IL-2 act: activators of IL-2; IL-2 activation reporter assay, cell-based qHTS; stimulated with anti-CD3/CD4/CD28 beads; in transgenic mouse T cells; activation, % (series mostly up to about 46 µM); 360,000 tested, 0.065% active; AID 652025; in the data active = activation above about 50%; inconclusive = mostly about 30% to 49%; note: 0% is about no effect
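EGFP and DsRed fluorescence is measured by plate cytometry in unstimulated transgenic mouse T cells exposed to compound for 60 minutes, then stimulated 18 hours at 37 degrees C with anti-CD3/anti-CD4 beads plus anti-CD28.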
A549 tox: kills or reduces viability of A549 cells in Nrf2 counter-screen. A549 ARE-Fluc cells, CellTiter-Fluor viability, 18-24 h. 390,000 tested, 0.16% active. Potency, µM (titrated, usually from 46 µM), for inactives: top-dose activity change, negative = cytotoxicity, hits mostly inhibitors. AID 504648; note: potency is the fitted concentration of half-maximal effect; % is set by controls: 0 for no effect and ±100 for the full control effect
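Cytotoxicity counterscreen: CellTiter-Fluor fluorescence was measured in A549 ARE_Fluc cells after 18-24 h of compound exposure in a concentration series. The subsequent BugLite luminescent read reports ARE-luciferase activity.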
Active calls of the source: *; ? = inconclusive; . = no result given; [ ] = dose if it differs, or a comment. Rows were chosen to be rich in hits. Some 2.3% of all compounds tested hit in one or more screens of this group. Unless noted, calls come from the whole dose curve; as a rule, active = well fitted curve in the direction sought with a large enough effect; inconclusive = small, poorly fitted or top-dose-only effect, or another doubt; inactive = no such curve, though single readings can be large; an effect the other way counts as inactive or inconclusive.

SMILES	Nrf2 activator	Nrf2 inh	IL-2 act	A549 tox
CC(C)(C)c1ccc(C(=O)NNC(=O)c2cccc(Br)c2)cc1	7%	.	-1	-12%
Cc1ccc([N+](=O)[O-])cc1NC(=O)c1ccccc1	7.9µM*	1%	-3	-2%
COc1ccc(OC)c(CCNC(=O)c2cc3c(s2)-c2c(C)cccc2OC3)c1	3%	-25%	.	0%
O=C(CCc1nc2ccccc2c(=O)[nH]1)Nc1nc(-c2cccs2)cs1	10µM*	2%	3	-1%
O=S(=O)(c1ccccc1)c1nc(-c2ccccc2F)oc1N1CCOCC1	0%	-13%	.	4%
Cc1ccc2nc(SC(C)C(=O)NC3CCCC3)[nH]c2c1 (stereo not given)	1%	-15%	-1	-4%
N#Cc1nc(Nc2cc(F)cc(F)c2)c2ncn(CC(F)F)c2n1	13%	?	0	-4%
COc1cc(NC(=O)Cn2c(=O)ccc3cc(S(=O)(=O)N4CCCC4)ccc32)cc(OC)c1	0%	.	.	-1%
O=C(NC(=S)Nc1ccccc1Br)c1ccco1	14µM*	?	0	8%
Cn1nc(-c2ccncc2)nc2c(=O)n(C)c(=O)nc1-2	.	2.3µM*	.	2.9µM*
CCc1nn(CC(=O)NC(C)C)c(=O)c2cc3cc(F)ccc3n12	-1%	-11%	.	-1%
O=C(N/N=C/c1ccc[nH]1)c1ccccc1OCc1ccc(F)cc1	1%	47%	1	1%
O=C(Cn1cnc2ccccc21)N/N=C/C(Br)=C/c1ccccc1	7.1µM*	-21%	-3	-5%
COc1cc2c(cc1NC(=O)CSc1nc3ccccc3[nH]1)oc1ccccc12	9%	18µM*	2	?
COc1cccc(Nc2nc(-c3ccccc3O)nc3ccccc23)c1	12%	-19%	64*	6%
Cc1cc(C)cc(NC(=O)c2sc3nc(-c4ccccc4)cn3c2C)c1	-1%	.	.	-19%
CCOc1ccc(C(=O)CCC(=O)N(CC)CC(=O)NCc2cccs2)cc1	2%	5%	0	10%
Cc1cnc(C(=O)NCc2ccc(Cl)cc2Cl)cn1	0%	-5%	-1	3%
Cc1cc2c(Nc3ccccc3O)ncnc2s1	11µM*	.	-1	.
CCCN(CCC)C(=O)CSc1nc2n[nH]c(C)c2c(=N)n1-c1ccc(OC)cc1	-1%	18µM*	1	?
Cn1nc(C(=O)NCc2ccccn2)c2ccccc2c1=O	5%	5.8µM*	1	-5%
Cc1cc(C(=O)COC(=O)c2ccc(O)cc2O)c(C)n1-c1ccccc1	0%	-8%	-8	-11%
O=c1c2ccccc2n(Cc2ccccc2F)c(=O)n1-c1cccc(F)c1	-1%	-14%	.	-8%
COc1ccc(OC)c(NC(=O)C(C)Oc2ccc(Br)cc2)c1 (stereo not given)	0%	-6%	-1	4%
Cc1ccc(OCC(=O)c2cc(C)n(Cc3cccs3)c2C)c([N+](=O)[O-])n1	0%	12µM*	-1	-6%
SMILES	Nrf2 activator	Nrf2 inh	IL-2 act	A549 tox
CC(C)n1c(-c2ccco2)csc1=Nc1cccnc1	4%	13µM*	-2	-10%
CCOC(=O)c1c(C)[nH]c(C(=O)CN2C(=O)NC(C)(c3ccc4ccccc4c3)C2=O)c1C (stereo not given)	2%	26µM*	1	-19%
Cc1ccc(-n2nc3c([n+]2[O-])CCc2c-3no[n+]2[O-])cc1	2.2µM*	-29%	-3	?
COc1c(O)ccc(/C=N/NC(=O)c2ccc3c(c2)OCCO3)c1[N+](=O)[O-]	4%	5.2µM*	0	2%
O=C(O)Cn1cnc2c(OCc3ccccc3)ncnc21	-1%	-2%	0	2%
Cc1ccc(CNC(=O)c2oc3ccc(S(=O)(=O)N4CCC(C)CC4)cc3c2C)cc1	0%	-9%[9.27 µM]	.	-6%
Cc1ccccc1NC(=O)c1sc2nc(-c3ccncc3)ccc2c1N	-1%	26µM*	.	-8%
Cc1ccc(CNc2ccc3cc(S(=O)(=O)N4CCCCC4)ccc3n2)cc1	0%	?	.	-13%
CC(=O)Nc1ccc(S(=O)(=O)NC2(C(F)(F)F)C(=O)Nc3c2c(=O)[nH]c(=O)n3-c2ccc(C)c(C)c2)cc1 (stereo not given)	1%	1%	.	-3%
O=C(/C=C/c1cccs1)Nc1cccc(NC(=O)/C=C/c2cccs2)n1	0%	-25%	0	-18%
CC1CN(C(=O)Nc2ccc(C(=O)NCCc3ccccc3Cl)cc2)c2ccccc2S1 (stereo not given)	3%	-20%	.	-4%
Brc1ccc(N/N=C(/N=Nc2nn[nH]n2)c2ccccc2)cc1	-1%	10µM*	4	?
COc1ccc2nc(-c3cccc(F)c3)sc2c1	.	?	.	9%
CCOc1ccccc1-c1nc(-c2ccc(NC(=O)Cc3ccc(OC)cc3)cc2)no1	0%	21µM*	0	-28%
CC(C)n1ncc2c(C(=O)Nc3cccc(C#N)c3)cc(C3CC3)nc21	0%	?	0	?
CCc1ccc(CN(Cc2ccco2)C(=O)c2cc(-c3ccc(C)c(F)c3)on2)cc1	0%	16µM*	.	-3%
CC(=O)Nc1cccc(S(=O)(=O)N2CCCCCC2)c1	0%	10%	0	-2%
COc1ccc(S(=O)(=O)N2CCCC2CNC(=O)C(=O)Nc2ccc(C)cc2)cc1 (stereo not given)	3%	?	-5	6%
CCn1cc(S(=O)(=O)N2CCc3ccccc3C2)cn1	5%	-9%	1	17%
O=C(NCC(c1ccco1)N1CCc2ccccc2C1)c1ccc(Cl)c([N+](=O)[O-])c1 (stereo not given)	21%	13%	-1	-4%
CN(NC(=O)c1ccc(Cl)cc1)c1nc(-c2ccccc2)nnc1C(F)(F)F	0%	23µM*	0	-10%
Cc1ccc(Oc2nc3c(c(=O)n(Cc4ccccc4)c(=O)n3C)n2C)cc1C	-1%	18µM*	.	1%
COc1ccc(-n2nc(C(=O)O)c3csc(N)c3c2=O)cc1	.	4%	.	-12%
COC1=C(Nc2ccccc2)C(=O)c2ccccc2C1=O	0%	-1%	-4	-2%
COc1ccc(CCNC(=O)[C@H](C)N2C(=O)N3CCc4c([nH]c5ccccc45)[C@@]3(C)C2=O)cc1	-1%	15µM*	-4	-12%
CN(C)CCCN=c1cc(-c2ccccc2)oc2ccc(Cl)cc12	14µM*	5%	-1	11%
Fc1ccc(-n2nnnc2-c2cnc(-c3cccs3)nc2C(F)(F)F)cc1	-2%	15µM*	-4	?
